Screening results: PubChem, National Center for Advancing Translational Sciences (NCATS)
Shown is part of a subset that was picked to be rich in hits.
Shiga toxin inh: blocks Shiga toxin action in Vero cells | Vero cells, Shiga toxin protein synthesis inhibition reporter | inhibition, % at 38.7 µM | hit rate 9.2% among 290,000 | AID 2315; in the data active means inhibition mostly above about 28%, no sharp cut-off; inactive means mostly below about 43%; further: 0% is about no effect
AmpC inh no detg: blocks E. coli AmpC beta-lactamase in detergent-free assay; P00811; hit rate 0.52% among 330,000; AmpC nitrocefin hydrolysis, absorbance 480 nm, 0.0001% Triton; Potency, µM (highest dose often 57.1 µM), for the others: top-dose activity change, negative = inhibition, actives largely listed as inhibitors;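 further: potency means the concentration at half of the fitted maximal effect; plate controls were no compound for no effect and no enzyme for full effect; nearly all actives have a fitted effect of over 20% in size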
Target sequence (P00811 whole entry, looked up): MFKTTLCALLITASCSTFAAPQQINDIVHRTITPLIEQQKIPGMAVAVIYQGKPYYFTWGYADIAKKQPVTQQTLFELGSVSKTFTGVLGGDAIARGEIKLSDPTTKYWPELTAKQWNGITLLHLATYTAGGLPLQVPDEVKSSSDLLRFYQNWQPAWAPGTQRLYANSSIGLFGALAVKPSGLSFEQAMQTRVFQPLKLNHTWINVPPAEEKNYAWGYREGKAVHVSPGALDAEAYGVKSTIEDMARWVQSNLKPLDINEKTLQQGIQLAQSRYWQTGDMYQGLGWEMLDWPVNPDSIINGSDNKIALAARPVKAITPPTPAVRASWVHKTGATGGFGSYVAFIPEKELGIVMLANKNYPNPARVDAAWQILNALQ
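AmpC (5.3 nM in the dispensed reagent) in 20 mM phosphate pH 7.0 with 0.01% (detergent screen) or 0.0001% Triton X-100 was preincubated with compounds for 15 min at room temperature. Nitrocefin was then added from an 800 uM solution, and hydrolysis was followed at 480 nm.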
AMA1 RON2 block: disrupts binding of P. falciparum AMA1 to RON2. AlphaScreen AMA1-biotinylated RON2 peptide binding. Potency, µM (highest dose often 58.2 µM), without a hit: at the highest dose activity change, negative = inhibition, most hits filed as inhibitors. hit rate 0.2% among 360,000. AID 720542;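 further: potency means the concentration at half of the fitted maximal effect; 0% = vehicle wells and -100% = peptide control; nearly all actives have a fitted effect of over 45% in size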
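AMA1 (3D7) with his tag at 25 nM final met compounds first, then biotinylated RON2 peptide at 25 nM; detection used donor plus acceptor beads, 10 µg/mL apiece, read by AlphaScreen after 30 min at room temperature.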
SARS PLP yeast: blocks SARS-CoV papain-like protease in a yeast assay; S. cerevisiae expressing SARS-CoV PLpro, growth rescue; Potency, µM (series often up to 32.9 µM), inactives show at the highest dose activity, positive = growth rescue, actives largely listed as activators; hit rate 0.19% among 330,000; AID 485353; calls by dose curve; further: potency means the concentration at half of the fitted maximal effect; 0% is about no effect; nearly all actives have a fitted effect of over 55% in size
Cycloheximide cs: counter-screen for Shiga toxin inhibitors: cycloheximide protein synthesis inhibition | max response, % | cell reporter, cycloheximide protein synthesis inhibition counterscreen | hit rate 12% among 300,000; in the data active means max response mostly above about 13%, no sharp cut-off; inactive means mostly below about 14%; further: read at 38.3 µM for the half of the compounds with a filed dose; 0% is about no effect
AmpC detergent: AmpC beta-lactamase inhibition with detergent present | P00811 | AmpC hydrolysis of nitrocefin, absorbance 480 nm, 0.01% Triton | Potency, µM (series often up to 114 µM), for the others: at the top dose activity change, negative = inhibition, most hits filed as inhibitors | hit rate 0.041% among 370,000;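 further: potency means the concentration at half of the fitted maximal effect; 0% = no-compound wells and -100% = no-enzyme wells; nearly all actives have a fitted effect of over 25% in size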
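20 mM phosphate pH 7.0 + 0.01% (detergent screen) or 0.0001% Triton X-100; 5.3 nM AmpC reagent; cpd preinc 15 min RT; nitrocefin (800 uM stock) to start; A480 q20 s × 4 min; Activity was normalised to no-enzyme and no-compound control wells.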
An asterisk follows results filed as active; ? = inconclusive; nt = no result shown; + = active, no number; [ ] = dose if it differs, or a comment. Unless noted, the call rests on the fitted dose curve; in most records, active means well fitted curve in the direction sought with a large enough effect; inconclusive means small, poorly fitted or top-dose-only effect, or another doubt; inactive means no such curve, though single readings can be large; an effect the other way counts as inactive or inconclusive.

SMILES	Shiga toxin inh	AmpC inh no detg	AMA1 RON2 block	SARS PLP yeast	Cycloheximide cs	AmpC detergent
CC(=O)Nc1ccc2nc(NC(=O)CN3CCOCC3)sc2c1	56	8%	20%	2%	19	-2%
CC1(C)Cc2c(cnn2-c2cccc(F)c2)C(NC(=O)Cn2cccn2)C1 (stereo not given)	-5	14%	2%	-6%	19*	-9%
COc1cccc(C(=O)Nc2ccc(NC(C)=O)cc2)c1	62	-9%	0%	3%	28*	-10%
CCC(C)(C)NC(=S)Nc1ccc(-c2nc3ccc(C)cc3s2)cc1	82*	-27%	-4%	3%	44*	-3%
NNC(=O)c1cccc(COc2cccc(Br)c2)c1	74*	17%	57%	-5%	32*	-11%
Cn1c(N)c(C(=O)COC(=O)COc2ccc(Br)cc2)c(=O)n(C)c1=O	nt	7%	13%	-2%	nt	-5%
COc1ccc(CNC(=O)c2ccc3c(c2)N(Cc2ccccc2)CCS3)cc1	nt	nt	nt	nt	nt	1%
O=C(Nc1nc(-c2ccc(-c3ccccc3)cc2)cs1)C1CCCO1 (stereo not given)	16	38%	1%	-2%	22	-4%
COc1ccc(/C=N/NC(=O)c2ccncc2)c(OC)c1	20	6%	16%	-2%	5	2%
C/C(=N/Nc1nc(C)cc(C)n1)c1ccc(Br)cc1	nt	119%	28%	3%	-2	-16%
COc1ccc(/C=C/C(=O)Nc2ccccc2C(=O)O)cc1	-4	-21%	-6%	-2%	-3	-15%
CCOc1ccc(N(C(=O)CNC(=O)c2ccco2)C(C(=O)NC2CCCC2)c2ccncc2)cc1 (stereo not given)	-12	-6%	17%	0%	-4	3%
O=C(N/N=C/c1cccs1)c1cccc(NC(=O)c2ccc(Cl)cc2)c1	13	-21%	nt	-12%	29*	-12%
COc1cccc(-c2nc(Cl)nc3cc(Cl)ccc23)c1	nt	nt	3%	nt	nt	nt
CCCCNC(=O)c1ccc2c(c1)N(CC)C(=O)c1ccccc1S2(=O)=O	4	45µM*	-2%	0%	-3	?
COc1ccc(NC(=O)N2CCOCC2)cc1	nt	-6%	0%	2%	-1	-6%
Cc1cc(C(=O)N/N=C/c2c(C)nn(-c3ccccc3)c2Cl)n[nH]1	49*	-4%	2%	0%	18*	0%
Nc1nnc(SCc2ccc(Cl)cc2)s1	+	4%	-2%	11%	14	-6%
CC1(C)CC(=O)C(C(N)=NC(=O)c2ccccc2)=C(O)C1	70*	-16%	-2%	0%	39*	1%
CCc1ccc(OCC(=O)O/N=C(\N)c2ccncc2)cc1	76*	27%	-1%	-6%	62*	4%
Cc1cc(C)c(C#N)c(SCc2cn3c(C)cccc3n2)n1	11	23%	-11%	-12%	3	2%
N#C/C(=C(/O)COC(=O)c1ccc(Cl)c(S(=O)(=O)N2CCOCC2)c1)c1nc2ccccc2[nH]1	-15	29%	52%	1%	13	-8%
Cc1n[nH]c(=O)nc1N/N=C/c1ccco1	28*	-6%	81%	-9%	11	6%
COc1cc(/C=N/NC(=O)c2ccncc2)ccc1OCCN1CCCCC1	+	-29%	7%	-11%	35*	-10%
O=C(O)CCc1ccc(-c2ccccc2)n1-c1ccc(C(=O)O)cc1	39	-15%	-2%	1%	0	3%
SMILES	Shiga toxin inh	AmpC inh no detg	AMA1 RON2 block	SARS PLP yeast	Cycloheximide cs	AmpC detergent
COc1ccc(CC(=O)Nc2ccc(-c3noc(-c4ccccc4OC)n3)cc2)cc1	31	-11%	?	5%	27*	-2%
CN(C)Cc1c(-c2ccc(Cl)cc2)nc2ccccn12	126*	-22%	-3%	-1%	45*	-3%
COC(=O)c1sc(NC(=O)Cc2cccs2)nc1C	70*	-5%	-2%	-6%	33*	-3%
Cc1noc(C)c1S(=O)(=O)NC(=O)C1(C)CCN1C(=O)c1ccc(C2CCCCC2)cc1 (stereo not given)	nt	nt	-3%	nt	nt	nt
COc1ccc2nc(NC(=O)CN3CCOCC3)sc2c1	24	-8%	-14%	-9%	58*	4%
CCCC/C(C)=N/NC(=O)CN(c1ccc(Br)cc1)S(=O)(=O)c1ccccc1	-12	-38%	-15%	7%	-5	-7%
COc1ccc(C(=O)NC2CCCCCC2)cc1S(=O)(=O)Nc1ccc(Br)cc1	56*	-51%	-9%	2%	18*	-5%
O=C(Nc1ccc2c(c1)OCO2)C1CC(c2ccccc2Cl)=NO1 (stereo not given)	48*	-9%	-5%	-4%	20	?
CC(C)c1ccc(-c2nnn(CC(=O)N3CCCCC3)n2)cc1	nt	18%	-2%	2%	9	-18%
CN(Cc1ccc(Cl)cc1)C(=O)c1ccc(S(=O)(=O)NCc2ccco2)cc1	nt	-3%	-9%	-3%	nt	?
COc1ccccc1-c1ccc(Nc2cccc(C(F)(F)F)c2)nn1	14	-13%	-2%	?	15*	9%
Cc1ccc(Oc2cc(-n3nc(C)cc3C)ncn2)cc1	59*	-17%	5%	-9%	17*	?
CC1CN(CC(O)COc2ccccc2C(C)(C)C)CC(C)O1 (stereo not given)	-13	200%	-2%	0%	4	-4%
CCOC(=O)c1c(N)nn(C(=O)C(C)(C)C)c1-c1ccccc1	-6	-21%	2%	5%	-1	1%
COc1ccc(NC(=O)NC23CC4(C)CC(C)(CC(C)(C4)C2)C3)cc1	-4	-36%	10%	11%	-4	-1%
O=C(CCc1c[nH]c2ccccc12)NCc1ccc2c(c1)OCO2	-11	-31%	0%	-1%	2	-3%
c1ccn2c(SCc3ccc4c(c3)OCO4)nnc2c1	114*	-11%	2%	3%	40*	?
Cc1nc(N2N=C(c3ccc(Cl)cc3)CC2c2ccco2)sc1C(=O)N(C)C (stereo not given)	30	25%[11.4 µM]	6%	2%	27*	-14%
COc1cccc(NC(=O)Cc2nc(-c3ccccc3)sc2-c2ccc(C)cc2)c1	51*	-27%	-14%	-29%	28*	?
CC1(C)C2CC=C(/C=N/NC(=O)c3ccccc3O)C1C2 (stereo not given)	36*	11µM*	?	12%	8	-10%
O=C1NC(=O)C(=Cc2cc3c(cc2[N+](=O)[O-])OCO3)C(=O)N1	-15	?	-11%	0%	2	50µM*
COc1ccc2nc(NC(=O)c3cccc(OCc4c(C)noc4C)c3)sc2c1	118*	-8%	44%	8%	44*	-3%
O=C(O)CCCCCN=C1CCc2ccccc2N1	-3	-20%	14%	7%	-2	?
